Results published in ChEMBL document CHEMBL3988442, “University of Dundee, Small-Polar-MMV Screening Library” (2021).
The whole screen tested about 48,000 compounds, of which about 13,000 (27%) showed an effect of 50% or more. This is one part of the list.

Each compound was assayed on Wolbachia pipientis (assay: Anti-Wolbachia Cell-Based Screen). Details: 5 µM.
Format: functional
Set-up: scale not given: in the data most compounds retested in dose-response had high values

| Compound | Percent Effect [%] |
| --- | --- |
| O=C(NCC(F)(F)F)c1nnn(-c2ccccc2)c1C(F)(F)F | -4.958 |
| Cc1nccn1C1CCCN(C(=O)COCC(F)(F)F)C1 (stereo not drawn) | 9.036 |
| CC(C)N1CCC2(CC1)CC(c1cccnc1)C(=O)N2 (stereo not drawn) | -11.82 |
| O=C(Cc1ccon1)N(CCC(F)(F)F)C1CCCC1 | -15 |
| COc1ccc(C(=O)O)cc1-c1cccc(C(C)N(C)C)c1 (stereo not drawn) | -0.7125 |
| O=C(CCC1CCCO1)NCc1ccc(Br)cc1F (stereo not drawn) | 24.29 |
| CCOc1ncccc1CNC(=O)CN1CCCCCC1=O | -62.17 |
| CC1CCc2nc(O)c(C(=O)NCCN(C)C)cc2C1 (stereo not drawn) | 7.628 |
| NC(=O)C(NC(=O)c1ccc(NC2CC2)nc1)c1ccccc1 (stereo not drawn) | 15.13 |
| CS(=O)(=O)N1CCC(Oc2ccc(C(=O)NC3CCCC3)cc2Cl)CC1 | -48.27 |
| N#Cc1c(N)nc2c(c1C1CCOC1)CCc1cc(O)ccc1-2 (stereo not drawn) | 95.46 |
| O=C(NC1CCN(Cc2ccc(F)cc2)CC1)c1ccc2c(c1)CCC2 | -15.84 |
| CN1CCc2nc(C3CCCN(C(=O)CC(C)(C)C)C3)ncc2C1 (stereo not drawn) | 119.8 |
| COc1ccc(CNC(=O)Nc2cccnc2N2CCCC2)cc1O | 5.848 |
| CN(Cc1ccccc1)C(=O)CCN1C[C@H](C2CC2)[C@@H](N(C)C)C1 | 117.2 |
| NC(=O)c1cnc(NC2CCC(c3ccccc3)CC2)c(Cl)c1 (stereo not drawn) | -13.17 |
| CN(C)c1ncccc1CNC(=O)N1CCCC1c1ccsc1 (stereo not drawn) | -3.064 |
| Cc1occc1C(=O)N1CCO[C@H]2[C@H](Oc3cccnc3)CC[C@@H]21.O=C(O)C(F)(F)F | -18.12 |
| CCc1nnc(CN2CCC3(CCC(=O)N(C4CCCC4)C3)CC2)o1 | 8.44 |
| COCCN1C(=O)CC[C@@H]2[C@H]1CCN2C(=O)C1CCOCC1 | 5.34 |
| O=C(C1CCCCC1)N1CCCC2(CCN(c3cnccn3)CC2)C1.O=C(O)C(F)(F)F | 1.174 |
| CC(=O)NCCCSC1CCN(c2ccccc2F)C1=O (stereo not drawn) | -10.73 |
| N#CCCN(Cc1ccco1)C(=O)c1ccc(OCC2CC2)cc1 | 40.98 |

| Compound | Percent Effect [%] |
| --- | --- |
| Cn1ccc(C(=O)N2CCCCC23CC(=O)N(Cc2ccccc2)C3)n1 (stereo not drawn) | -1.004 |
| NC(=O)c1ccccc1Oc1cccc(C2CCCNC2)n1 (stereo not drawn) | 178.3 |
| O=C(C[C@@H]1COC[C@H]2CN(C(=O)c3ccccn3)C[C@@H]12)N1CCCC1.O=C(O)C(F)(F)F | 106.7 |
| COc1cc2ncn(CC(=O)NCCCN(C)C)c(=O)c2cc1OC | 7.86 |
| O=C(O)C(F)(F)F.O=C(c1ccc(F)cc1)N1CCC2(CC1)CC(N1CCOCC1)C2 | 98.46 |
| CN(C)C(=O)N1Cc2nnn(C)c2C(COCc2cccnc2)C1.O=C(O)C(F)(F)F (stereo not drawn) | -1.037 |
| CN(C)Cc1cccc(-c2cccnc2C(=O)NCc2ccccn2)c1 | 107.8 |
| Cc1ccc(C)c(-n2ncc(C(=O)NCC3COC(C)(C)O3)c2N)c1 (stereo not drawn) | 185.5 |
| Cn1ncnc1CNC1CCc2cc(Cl)ccc21 (stereo not drawn) | -6.658 |
| CC(C)[C@@H](CO)Nc1cc(-c2cn[nH]c2)ncn1 | 127.6 |
| Cc1cc(-c2ccc(=O)n(C3CCN(C(=O)C4CCC4)CC3)n2)c(C)o1 | 91.93 |
| Cc1cnnn1Cc1nnn2c1CN(Cc1ccccn1)CCC2.O=C(O)C(F)(F)F | -8.238 |
| CSc1nc(N)cc(N2C[C@@H]3CC[C@H](C2)N(CC2CC2)C3=O)n1 | 1.257 |
| CCC(NC(=O)c1nn(C)cc1C(=O)O)c1ccccc1 (stereo not drawn) | 82.78 |
| CN(Cc1ccccc1NCc1ncc[nH]1)C(=O)c1cccs1 | 4.243 |
| O=C(CCn1c(=O)oc2ccccc21)NCC(O)c1ccccc1 (stereo not drawn) | 124.9 |
| O=C(c1ccncc1Cl)N1CCN(Cc2ccco2)C(CCO)C1 (stereo not drawn) | -0.1352 |
| CC1CN(Cc2cccc(C#N)c2)CCN1c1ccc2nncn2n1 (stereo not drawn) | -2.779 |
| CN1C[C@@H](n2cnc(-c3ccccc3)c2-c2c[nH]cn2)C[C@H]1C(=O)O | -2.319 |
| Cc1ccc(N2Cc3cnn(Cc4ccc(F)cc4)c3C2)nn1 | 30.55 |
| CC(NC(=O)CCn1cccn1)c1ccc2c(c1)OCCO2 (stereo not drawn) | 98 |
| COc1cc(N2CCC3(CCN(C(=O)c4cccnc4)CC3)C2)ncn1.O=C(O)C(F)(F)F | -2.068 |
| O=C(NC[C@H]1OC[C@@H](NCc2ccccc2F)[C@@H]1O)c1ccc(F)cc1 | -2.288 |

| Compound | Percent Effect [%] |
| --- | --- |
| NCc1cccc(-c2cccnc2C(=O)NCCCN2CCOCC2)c1 | 156.6 |
| CNc1cc(CCNC(=O)c2cccnc2)nc(-c2ccncc2)n1 | -9.73 |
| CNc1snc(C)c1C(=O)NC(C)CC(=O)c1cccs1 (stereo not drawn) | 87.28 |
| O=C(O)c1cc(-c2cc[nH]n2)cc(S(=O)(=O)N2CCCCCC2)c1 | 5.373 |
| COC[C@H]1CCC[C@]12CN(CCc1ccccc1)CCO2.O=C(O)C(F)(F)F | 30.11 |
| CCN(CC)CCNc1ncc(-c2cc(C)no2)c(-c2ccoc2C)n1 | -6.629 |
| Cn1cc(-c2ncnc3c2CCN(C(=O)c2cscn2)CC3)cn1 | 121.2 |
| Cc1ccc(CN2CCC3(CC(=O)N(c4cccc(F)c4)C3)C2)o1.O=C(O)C(F)(F)F (stereo not drawn) | 18.19 |
| O=C1CC(c2ccc3c(c2)OCO3)c2cn[nH]c2N1 (stereo not drawn) | 104.3 |
| O=C(c1ccn(-c2cccc(F)c2)n1)N1CCCC(n2cccn2)C1 (stereo not drawn) | 0.279 |
| CN(C)c1nccc(NC(=O)c2ccncc2)n1 | 2.726 |
| CCCC(=O)N1CCN(Cc2cc(-c3ccncc3)nn2C)CC1 | 103.8 |
| CC1CN(CC(=O)NCCc2ccncc2)Cc2ccccc2O1 (stereo not drawn) | -8.36 |
| Cc1occc1C(=O)N1CCC2(CCN(Cc3nccs3)C2)CC1.O=C(O)C(F)(F)F | -10.35 |
| Fc1ccc(CN2CCC3(CC2)CCN(Cc2nccs2)CC3)cc1.O=C(O)C(F)(F)F.O=C(O)C(F)(F)F | 3.556 |
| Cc1cc(=O)[nH]c(SC(C)C(=O)N2CCCN(C3CCCC3)CC2)n1 (stereo not drawn) | -14.72 |
| CNCC(=O)Nc1cccc(-c2cnc(NCCS(C)(=O)=O)nc2)c1 | 116.8 |
| CCCOCCN1CCc2[nH]c(-c3ccccc3)nc2C1 | -7.69 |
| CN(c1ccc(-c2nc(C3CC3)no2)cn1)C1CCOCC1 | 5.539 |
| CCc1cnc2c(c1Nc1ccc3c(c1)OCO3)c(=O)n(C)c(=O)n2C | 105.3 |
| O=C(c1cncc(Br)c1)N1CCCc2c(F)cc(F)cc21 | -4.9 |
| Cc1ncsc1CCN(C)C(=O)C(c1cccnc1)N1CCOCC1 (stereo not drawn) | 2.321 |
